Assay results reported in PubChem BioAssay (EPA / NIEHS).
Records with an inconclusive call do not appear. The source made the active and inactive calls. The calls were made as follows: active = hit-call score of the fitted dose curve at least 0.9, where 1 is the maximum; inconclusive = response in the unintended direction; inactive = score below 0.9.

Tested on: Sodium/Iodide Symporter (NIS), SLC5A5 (gene 6528)
Test: CPHEA_Stoker_NIS_Inhibition_RAIU: CPHEA's Radioactive Iodide Uptake (RAIU) Assay for Sodium/Iodide Symporter (NIS) Inhibition, Stoker and Laws Labs (AID 2283841)
Procedure, shortened: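 Test chemicals, six concentrations from 0.001 to 100uM in 0.5% DMSO, were co-incubated with carrier-free 125I (final 329pM) on hNIS-HEK293T-EPA monolayers in pH 7.4 HEPES-buffered HBSS. Plates stood 2 hours at room temperature, then were washed cold and counted.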

Row | Compound | AC50 | outcome
1 | CN(C)c1ccc(C(=N)c2ccc(N(C)C)cc2)cc1 | 19.8 µM (active) | 
2 | NC(CO)(CO)CO |  | inactive
3 | CCCCCCCC[N+](C)(CCCCCCCC)CCCCCCCC | 10.4 µM (active) | 
4 | Oc1ccc(Cl)cc1Cc1cc(Cl)ccc1O | 9.92 µM (active) | 
5 | CC(C)(C)c1ccc(OC(=O)c2ccccc2O)cc1 |  | inactive
6 | CO[Si](OC)(OC)c1ccccc1 |  | inactive
7 | CC/C=C\C/C=C\C/C=C\CCCCCCCC(=O)O |  | inactive
8 | c1ccc2c(c1)ccc1cc3c(ccc4ccccc43)cc12 |  | inactive
9 | CCOC(=O)Cc1cccc2ccccc12 |  | inactive
10 | O=c1cc(-c2ccccc2)oc2ccccc12 |  | inactive
11 | CCCCCCCCCCOS(=O)(=O)O | 8.08 µM (active) | 
12 | O=C(C=Cc1ccccc1)OCc1ccccc1 |  | inactive
13 | CCN(CCC#N)c1ccc(N=Nc2c(Cl)cc([N+](=O)[O-])cc2Cl)cc1 |  | inactive

Tested on: not listed separately
Test: CPHEA_Stoker_NIS_Cytotoxicity: Cytotoxicity Assessment for CPHEA's Radioactive Iodide Uptake (RAIU) Assay for Sodium/Iodide Symporter (NIS) Inhibition, Stoker and Laws Labs (AID 2283897);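 as to AC50: active means loss of ATP signal versus DMSO meaning cytotoxicity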
Procedure, shortened: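 Viability in hNIS-HEK293T-EPA cells is scored as a drop in luciferase-detected ATP following 2-hour room-temperature exposure (0.001–100uM; triplicate wells, three cell passages), with DMSO as negative control.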

Row | Compound | outcome | AC50
14 | C1CN(SSN2CCOCC2)CCO1 | inactive | 
15 | CN(C)c1ccc(C(=N)c2ccc(N(C)C)cc2)cc1 | inactive | 
16 | NC(CO)(CO)CO | inactive | 
17 | CCCCCCCC[N+](C)(CCCCCCCC)CCCCCCCC |  | 50 µM (active)
18 | Oc1ccc(Cl)cc1Cc1cc(Cl)ccc1O |  | 50 µM (active)
19 | CC(C)(C)c1ccc(OC(=O)c2ccccc2O)cc1 | inactive | 
20 | CO[Si](OC)(OC)c1ccccc1 | inactive | 
21 | CC/C=C\C/C=C\C/C=C\CCCCCCCC(=O)O | inactive | 
22 | c1ccc2c(c1)ccc1cc3c(ccc4ccccc43)cc12 | inactive | 
23 | CCOC(=O)Cc1cccc2ccccc12 | inactive | 
24 | O=c1cc(-c2ccccc2)oc2ccccc12 | inactive | 
25 | CCCCCCCCCCOS(=O)(=O)O | inactive | 
26 | O=C(C=Cc1ccccc1)OCc1ccccc1 | inactive | 
27 | CCN(CCC#N)c1ccc(N=Nc2c(Cl)cc([N+](=O)[O-])cc2Cl)cc1 | inactive | 

Molecular target: PGR (gene 5241) (UniProt P06401)
Sequence (P06401 whole entry, looked up): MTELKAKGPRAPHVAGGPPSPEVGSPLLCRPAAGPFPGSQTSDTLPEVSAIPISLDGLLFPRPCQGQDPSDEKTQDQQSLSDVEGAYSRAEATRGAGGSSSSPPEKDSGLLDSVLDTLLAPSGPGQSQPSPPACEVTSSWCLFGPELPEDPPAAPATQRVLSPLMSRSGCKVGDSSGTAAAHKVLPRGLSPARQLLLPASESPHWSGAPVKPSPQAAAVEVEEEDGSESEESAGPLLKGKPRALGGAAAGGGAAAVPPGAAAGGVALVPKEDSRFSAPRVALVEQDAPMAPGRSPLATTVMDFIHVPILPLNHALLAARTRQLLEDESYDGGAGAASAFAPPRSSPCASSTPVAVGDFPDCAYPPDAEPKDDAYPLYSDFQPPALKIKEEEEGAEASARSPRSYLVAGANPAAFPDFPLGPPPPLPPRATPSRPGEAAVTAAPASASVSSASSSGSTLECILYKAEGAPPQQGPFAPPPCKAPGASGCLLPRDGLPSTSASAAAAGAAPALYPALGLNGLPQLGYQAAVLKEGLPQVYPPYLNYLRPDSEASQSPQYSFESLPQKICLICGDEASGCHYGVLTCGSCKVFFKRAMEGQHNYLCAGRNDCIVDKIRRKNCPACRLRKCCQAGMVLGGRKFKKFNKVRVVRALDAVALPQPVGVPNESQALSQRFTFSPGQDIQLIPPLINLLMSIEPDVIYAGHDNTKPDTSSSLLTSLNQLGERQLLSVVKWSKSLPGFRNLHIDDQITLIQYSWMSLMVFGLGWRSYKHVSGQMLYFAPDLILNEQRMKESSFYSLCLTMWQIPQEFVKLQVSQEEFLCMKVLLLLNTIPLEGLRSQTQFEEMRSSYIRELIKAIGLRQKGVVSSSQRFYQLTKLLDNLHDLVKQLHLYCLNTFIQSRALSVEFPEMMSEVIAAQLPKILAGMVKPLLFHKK
Test: TOX21_PR_BLA_Followup_Antagonist_ratio: Tox21 HEK293 Progesterone Receptor (PR) Antagonism Beta-lactamase Follow-Up Assay, Ratio (AID 2283934);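 also: PR-UAS-bla HEK293T cells stimulated with 1 nM R5020 agonist for 16 hr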
Procedure, shortened: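 Antagonist mode used 1 nM R5020 (final) as agonist on a beta-lactamase reporter line in HEK293T cells. Activity was taken from the substrate cleavage ratio after 16 hr exposure.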

Row | Compound | AC50 | outcome
28 | CC(C)(c1cc(Br)c(OCCO)c(Br)c1)c1cc(Br)c(OCCO)c(Br)c1 | 13.4 µM (active) | 
29 | CCOC(=O)c1ccccc1C(=C1C=C(Br)C(=O)C(Br)=C1)c1cc(Br)c(O)c(Br)c1 | 24.5 µM (active) | 
30 | C#CC1(O)CC[C@H]2[C@@H]3CCC4=CCCC[C@@H]4[C@H]3CC[C@@]21C (some centres undefined) |  | inactive
31 | C[C@]12CCC(=O)C=C1CC[C@@H]1[C@@H]2C(=O)C[C@@]2(C)[C@H]1CC[C@]2(O)C(=O)CO |  | inactive
32 | CC(=O)[C@H]1[C@H](C#N)C[C@H]2[C@@H]3CC=C4C[C@@H](O)CC[C@]4(C)[C@H]3CC[C@@]21C | 19.2 µM (active) | 
33 | CCC(=O)Oc1ccc(/C(CC)=C(\CC)c2ccc(OC(=O)CC)cc2)cc1 | 9.26 µM (active) | 
34 | Nc1ccc(-c2ccc(F)cc2)cc1 | 24.6 µM (active) | 
35 | Cc1ccc(C(C)c2ccc(C)c(C)c2)cc1C |  | inactive
36 | C[C@]12C=CC(=O)C=C1CC[C@@H]1[C@@H]2[C@@H](O)C[C@@]2(C)[C@H]1CC[C@]2(O)C(=O)CO |  | inactive
37 | COc1ccc(C(Cl)=C(c2ccc(OC)cc2)c2ccc(OC)cc2)cc1 | 8.27 µM (active) | 

Molecular target: PGR (gene 5241) (UniProt P06401)
Test: TOX21_PR_LUC_Followup_Antagonist: Tox21 HEK293 Progesterone Receptor (PR) Antagonism Luciferase Follow-Up Assay (AID 2283938);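 also: curve fitted upward as signal gain over DMSO baseline despite antagonist label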
Procedure, shortened: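 Cells are grown 5 days in charcoal-stripped-FBS assay medium, plated, left 5 h, then dosed with compound and incubated 16 h. ONE-Glo reagent is added and luminescence read after 30 min.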

Row | Compound | AC50 | outcome
38 | CC(C)(c1cc(Br)c(OCCO)c(Br)c1)c1cc(Br)c(OCCO)c(Br)c1 | 12.8 µM (active) | 
39 | CCOC(=O)c1ccccc1C(=C1C=C(Br)C(=O)C(Br)=C1)c1cc(Br)c(O)c(Br)c1 | 28.9 µM (active) | 
40 | C#CC1(O)CC[C@H]2[C@@H]3CCC4=CCCC[C@@H]4[C@H]3CC[C@@]21C (some centres undefined) | 23.9 µM (active) | 
41 | C[C@]12CCC(=O)C=C1CC[C@@H]1[C@@H]2C(=O)C[C@@]2(C)[C@H]1CC[C@]2(O)C(=O)CO |  | inactive
42 | CC(=O)[C@H]1[C@H](C#N)C[C@H]2[C@@H]3CC=C4C[C@@H](O)CC[C@]4(C)[C@H]3CC[C@@]21C |  | inactive
43 | CCC(=O)Oc1ccc(/C(CC)=C(\CC)c2ccc(OC(=O)CC)cc2)cc1 | 16.5 µM (active) | 
44 | Nc1ccc(-c2ccc(F)cc2)cc1 |  | inactive
45 | Cc1ccc(C(C)c2ccc(C)c(C)c2)cc1C |  | inactive
46 | COc1ccc(C(Cl)=C(c2ccc(OC)cc2)c2ccc(OC)cc2)cc1 | 8.88 µM (active) | 

Tested on: not listed separately
Test: TOX21_PR_LUC_Followup_Antagonist_viability: Viability Assessment in the Tox21 HEK293 Progesterone Receptor (PR) Antagonism Luciferase Follow-Up Assay (AID 2283940)
Procedure, shortened: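 Cellular ATP, measured with luciferase-coupled CellTiter-Glo, served as the viability endpoint after HEK293-PR-A-luc cells were exposed to test compounds for 16 h at 37C.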

Row | Compound | outcome
47 | CC(C)(c1cc(Br)c(OCCO)c(Br)c1)c1cc(Br)c(OCCO)c(Br)c1 | inactive
48 | CCOC(=O)c1ccccc1C(=C1C=C(Br)C(=O)C(Br)=C1)c1cc(Br)c(O)c(Br)c1 | inactive
49 | C#CC1(O)CC[C@H]2[C@@H]3CCC4=CCCC[C@@H]4[C@H]3CC[C@@]21C (some centres undefined) | inactive
50 | CCC(=O)Oc1ccc(/C(CC)=C(\CC)c2ccc(OC(=O)CC)cc2)cc1 | inactive
51 | Nc1ccc(-c2ccc(F)cc2)cc1 | inactive
52 | Cc1ccc(C(C)c2ccc(C)c(C)c2)cc1C | inactive
53 | C[C@]12C=CC(=O)C=C1CC[C@@H]1[C@@H]2[C@@H](O)C[C@@]2(C)[C@H]1CC[C@]2(O)C(=O)CO | inactive
54 | COc1ccc(C(Cl)=C(c2ccc(OC)cc2)c2ccc(OC)cc2)cc1 | inactive
